# High-throughput results: PubChem, National Center for Advancing Translational Sciences (NCATS)
# The list is not random: actives were taken first. Their share in the collection is about 14%.
# Pf growth 96h = P. falciparum growth inhibition at 96 hour, primary screen for plastid delayed-death inhibitors; Potency, µM (highest dose often 28.7 µM), for the others: at the top dose activity change, negative = inhibition, usual class: inhibitors; P. falciparum luciferase reporter growth, 96 h; actives 6.9% (n = 320,000); also: potency is read from the fitted curve at half-maximal effect
#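 P. falciparum expressing integrated firefly luciferase, in erythrocytes at 2% hematocrit, 0.05% parasitemia, incubated with compounds 96 h at 37 C, 5% CO2. Growth inhibition read as loss of luminescence; two-generation exposure targets delayed-death apicoplast inhibitors.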
# Pf growth 48h = P. falciparum growth inhibition at 48 hours (one generation) | P. falciparum luciferase growth in erythrocytes, 48 h | Potency, µM (top dose mostly 28.7 µM), for the others: at the highest dose activity change, negative = inhibition, actives largely listed as inhibitors | actives 5.9% (n = 310,000) | AID 504832; also: potency is read from the fitted curve at half-maximal effect
#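 Compounds are pin-transferred into medium, infected erythrocytes (2% hematocrit, 0.1% parasitemia final) are added, and plates sit one parasite generation at 37 C in 5% CO2. Detection reagent is then added and luminescence measured.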
# HCMV inh = inhibitors of human cytomegalovirus; HFF cells, HCMV-luciferase reporter, 72 h; active compounds read low; activity change, negative = inhibition, % at 57.5 µM; actives 4.5% (n = 410,000); AID 1259415; in the data active = activity change below about -60%; inconclusive = no clear call, values can overlap the other calls; inactive = above about -39%
#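 Luciferase read-out from HCMV-luciferase-infected HFFs (MOI 1 PFU/cell) 72 h post infection at 37C; compounds added after 16 h cell attachment; activity normalized between buffer-only basal and Salinomycin (10uM) inhibitor controls.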
# Marburg entry inh = blocks Marburg virus binding to or entry into cells; Marburg virus pseudotyped entry inhibition, cell reporter; Potency, µM (top dose mostly 37.8 µM), inactives show top-dose activity change, negative = inhibition, actives largely listed as inhibitors; actives 1.8% (n = 300,000); AID 540276; calls by dose curve; tested in HEK293 cells; also: potency is read from the fitted curve at half-maximal effect
# HCV inh = blocks hepatitis C virus | Huh7.5.1 HCVcc-Cre infection, luciferase reporter, 44 h | Potency, µM (titrated, usually from 41.8 µM), for the others: at the highest dose activity change, negative = inhibition, hits mostly inhibitors | actives 3.4% (n = 340,000) | AID 651820; also: potency is read from the fitted curve at half-maximal effect
#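 Luciferase read-out (15 sec integration) after a 15 min room-temperature substrate step quantifies HCVcc-Cre infection. Cells, 1,000 per well, had compound added 4 h post-plating, then virus at ~0.5 moi, and were cultured 44 h.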
# Lassa entry inh = inhibitors of Lassa virus binding or cell entry | actives 1.2% (n = 300,000) | Lassa virus pseudotype entry inhibition, cell reporter | Potency, µM (top dose mostly 37.9 µM), inactives show top-dose activity change, negative = inhibition, usual class: inhibitors; calls by dose curve; tested in HEK293 cells; also: potency is read from the fitted curve at half-maximal effect; nearly all actives have a fitted effect of over 50% in size
# Active calls of the source: *; ? = inconclusive; . = not tested or not shown; [ ] = dose if it differs, or a comment. Unless noted, calls follow the shape of the dose curve; as a rule, active = well fitted inhibition curve with a large enough effect; inconclusive = small, poorly fitted or top-dose-only effect, or another doubt; inactive = no such curve, though single readings can be large or run the other way. % is scaled to controls: 0 for no effect and ±100 for the full control effect.
SMILES,Pf growth 96h,Pf growth 48h,HCMV inh,Marburg entry inh,HCV inh,Lassa entry inh
Cc1ccc(C2C3=C(NCCN=C3c3ccccc3)C(=O)N2c2ccccc2)cc1 (stereo not drawn),?,.,-24,10µM*,?,?
CCOc1ccc(CCN2C(=O)C(=O)N([C@@H](Cc3ccc(O)cc3)CN3CCC[C@@H]3CN3C(=O)C(=O)NC[C@@H]3Cc3ccccc3)C[C@@H]2Cc2ccccc2)cc1,.,.,-37,.,-79%,.
COc1ccc(-c2cn3cccnc3n2)cc1NC(=O)C(C)Oc1ccccc1 (stereo not drawn),8%,13µM*,-24,?,22µM*,?
Cc1ccc2nc(/N=C(\N)NC(=O)N3c4ccccc4Sc4ccccc43)nc(C)c2c1,354%,-18%,-65*,-3%,?,-12%
CCCC(=O)O[C@]1(C(=O)CCl)[C@@H](C)C[C@H]2[C@@H]3CCC4=CC(=O)C=C[C@]4(C)[C@@]3(F)C(=O)C[C@@]21C,1.3µM*,1.7µM*,-17,?,3%[8.37 µM],-23%
CCOc1ccc(Nc2nc(N)c(C(=O)c3ccccc3Cl)s2)cc1,.,.,-90*,.,.,?
O=C(O)c1cccc(N2CCCCS2(=O)=O)c1,60%,9%,-100*,-1%,12%,7%
CCCSCC(=O)Nc1ncc2c(n1)-c1ccccc1CC2,38%,446%,-95*,8%[46.1 µM],-21%,?
Cc1ccc(C(C)C)c(OCC(=O)Nc2c(C(=O)c3ccc(F)cc3)oc3ccccc23)c1,.,.,4,?,.,-6%[46.1 µM]
Fc1ccc(CSc2nncn3c2cc2occc23)c(Cl)c1,.,.,-35,.,.,-21%[46.1 µM]
COc1ccc(N2CCN(C(=O)c3cccn4c(=O)c5ccc(Cl)cc5nc34)CC2)cc1,.,.,25,.,.,-4%[46.1 µM]
OC(Cc1ccccc1Br)c1ncc(-c2ccc(Cl)cc2)[nH]1 (stereo not drawn),.,.,8,.,.,.
CCCC(=O)N1CC(=O)Nc2ccc(C)cc2C1c1ccccc1 (stereo not drawn),7.4µM*,-30%,-15,9%,4%,?
Cc1cccc(CNC(=O)Cn2nc(C)n3c(cc4cc(F)ccc43)c2=O)c1,.,.,11,7%[46.1 µM],.,.
COc1cccc(CNC(=O)[C@@H]2CCCN2)c1,.,.,9,.,.,.
O=c1[nH]c2ccc(NCc3ccc(-c4cccc(Cl)c4)o3)cc2[nH]1,.,.,-61*,?,.,1%[46.1 µM]
Cc1ccc(NC(=O)C2(C)CCN2C2Cc3ccccc3C2)cc1 (stereo not drawn),.,.,-19,.,.,.
CCOC(=O)[C@]12CCC=C1N(Cc1ccc(Cl)cc1Cl)C(=O)[C@H](CC(=O)NCCc1ccccc1OC)C2,.,.,6,.,.,.
Cc1cccc(-c2nc(SCC(=O)N(C)c3ccccc3)c3c(=O)n(C)c(=O)n(C)c3n2)c1,.,.,11,.,.,17%[46.1 µM]
N/C(Cc1cccc2ccccc12)=N\OC(=O)c1cccs1,10%,13µM*,.,4%,6%,3%
CC(NCc1ccccc1)c1ccccc1O (stereo not drawn),10µM*,1.7µM*,-10,16%[46.1 µM],9%,-3%
NC(=O)C1(N2CCCCC2)CCN(C(=O)NC23CC4CC(CC(C4)C2)C3)CC1,.,?,14,4%,18%,-2%
Oc1ccccc1C1NN=C(c2ccccc2)S1 (stereo not drawn),?,37%,224,?,-19%,?
Cc1cc(C)c(S(=O)(=O)Nc2ccc(-c3ccc(N4CCCCC4)nn3)cc2)c(C)c1,.,.,-12,.,.,-26%[46.1 µM]
O=C(OCc1cn([C@H]2C[C@H](c3ccccc3)N(C(=O)C3CCCCC3)C[C@H]2O)nn1)c1ccccc1,.,.,.,.,.,0%[46.1 µM]
SMILES,Pf growth 96h,Pf growth 48h,HCMV inh,Marburg entry inh,HCV inh,Lassa entry inh
CCn1c2ccccc2c2c3ncc4cccn4c3ccc21,55%,36%,192,13%[46.1 µM],11µM*,2%[46.1 µM]
COc1ccc(NC(=O)CCCn2nc(C)c3c(C)n(-c4ccccc4)nc3c2=O)cc1OC,?,2%,28,.,-8%,.
Cc1ccc(S(=O)(=O)NCCC(=O)NNC(=O)c2ccccc2O)cc1C,8%,-5%,-14,0%,3.2µM*,-2%
Cc1ccc(-c2n[nH]c(=S)c3ccccc23)cc1,?,0%,-14,-12%,2%,2%
COc1ccc(/C=C\c2onc(C)c2S(=O)(=O)N2CCC(C(=O)Nc3cccc(Cl)c3)CC2)cc1,.,.,?,-1%[46.1 µM],.,21%[46.1 µM]
CCN(CC)CCOC(=O)c1ccc(NC(=O)CCNC(=O)Cn2ccc3ccccc3c2=O)cc1,12µM*,-2%,44,2%,12%,-20%
CCOc1cc(-c2sc(Nc3cc(C)ccc3OC)n[n+]2-c2ccccc2)ccc1OC,?,?,-40,.,?,.
COc1ccc(C2CC(c3cccs3)=NN2C(=O)CSc2nnnn2C)cc1OC (stereo not drawn),12µM*,?,?,.,-16%,.
O=C(CSC1CC(=O)N(c2ccc(C(=O)O)cc2)C1=O)Nc1ccc(Cl)cc1 (stereo not drawn),12µM*,2%,-32,1%,17%,6%
CCc1c(C)nc2ncnn2c1NCCc1ccccc1,?,-17%,-35,?,28µM*,3%
Oc1ccccc1N=Nc1ccccc1O,68%,2.6µM*,-99*,.,0.89µM*,.
CC(NCCC(c1ccccc1)c1ccccc1)c1ccccc1 (stereo not drawn),11µM*,13µM*,-40,?,?,23µM*
COc1cc(OC)c(NC(=O)c2c3c(nc4ccccc24)C(=O)N(C2CCCCC2)C3)cc1Cl,.,.,12,.,.,24%[46.1 µM]
O=C(C(Sc1ccccc1)c1ccccc1)N1CCN(c2ccccc2)CC1 (stereo not drawn),?,?,-11,?,3%,?
O=C(Nc1nc(-c2cccs2)cs1)c1ccc([N+](=O)[O-])o1,?,?,-28,.,?,.
O=c1oc2ccccc2c2c1C1O[C@](c3ccsc3)(Cc3ccccc31)O2,?,1.7µM*,.,.,.,.
CCC(=NCC1CCCO1)c1c(O)n(-c2ccccc2)c(=O)[nH]c1=O (stereo not drawn),.,-15%,-8,16%,18%,?
CCCCCCc1cc2cc(-c3nnc(-c4ccccc4OC)o3)c(=O)oc2cc1O,.,3.7µM*,-74*,?,-7%,?
CC1CCCN1c1ccnc2cc(Cl)ccc12 (stereo not drawn),.,.,-39,?,?,-12%[46.1 µM]
Cc1ccc(-c2cc3onc(-c4ccccc4)c3c(=O)n2C)cc1,16%,154%,-71*,.,-10%,.
CC(Nc1nc(-c2ccc(F)cc2)cs1)c1nc2cc(Cl)c(N3CCCCC3)cc2n1CCOCCO (stereo not drawn),.,.,-18,.,?,.
